This note sets out measurements from PubChem BioAssay (NCATS).

Results filed as inconclusive are left out. A number with no mark means an inactive call. The source made the active and inactive calls. The call rests on the fitted dose curve; in most records, active means well fitted inhibition curve with a large enough effect; inconclusive means small, poorly fitted or top-dose-only effect; inactive means flat fitted curve, though single readings scatter.

The test system of assay [1] is CRL-7250. Nature of the assay: Cytotoxic Profiling of Annotated Libraries Using Quantitative High-Throughput Screening (AID 1296008). Further: nearly all actives have a fitted effect of over 60% in size. Conditions: Five cell lines viability, CellTiter-Glo ATP luminescence, 48-72 h; max response: hits give low values. A digest of the protocol:
(§1)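 Compounds were pin-transferred onto cells and incubated 48 or 72 hr at 37 degree Celsius, 95% humidity. CellTiter-Glo was added, plates sat 10 min at room temperature, then ATP-coupled luminescence was imaged as the viability read-out.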

The test system of assay [2] is HEK293. The description is as above. Conditions: Five cell lines viability, CellTiter-Glo ATP luminescence, 48-72 h; max response: hits give low values. In outline: as §1
On the % scale 0 is the no-effect control and ±100 the full control effect; potency means the concentration at half of the fitted maximal effect.

Consider `COc1ccc(C(O)C(C)OC2OC(CO)C(O)C(O)C2O)cc1` (stereo not given), for which the results for the max response in assay [1] and in assay [2] were -9.11% and 0.525%, respectively.
As to `O=C(NCC(O)CO)c1ccncc1Nc1ccc(I)cc1F` (stereo not given), the Potency in assay [1] was 6.51 µM (active). The max response in assay [2] was -15.9%.
On to `C=C1C(=O)OC2CC(C)=C(C(C)CCCO)C(O)C12` (stereo not given), for which the result in assay [1] was inactive. Besides, the max response in assay [2] is -3.2%.
As to `Nc1ccc(/C=C/C(=O)NCc2cc3cc(-c4ccc(C(=O)N5CCC(F)(F)CC5)cc4)cc(-c4ccc(F)cc4)c3o2)cn1`, the figures for the Potency in assay [1] and in assay [2] were 3.66 µM (active) and 0.58 µM (active), respectively.
Regarding `O=C(O)[C@@H]1C[C@H]2C[C@@H](CCc3nn[nH]n3)CC[C@H]2CN1`, the max response in assay [1] is 0.564%; in assay [2], 1.79%.
For `OC[C@H]1O[C@@H](Oc2ccccc2)[C@H](O)[C@@H](O)[C@@H]1O`, the compound was called inactive in assay [1]. Further, the max response in assay [2] is 0.0932%.
`CCOC(=O)c1cc(C#N)c(N2CCC(C(=O)NS(=O)(=O)Cc3ccccc3)CC2)nc1C`: the outcome in assay [1] was inactive. Moreover, the max response in assay [2] was -0.212%.
Turning to `COc1ccc(/C=C/C(=O)O[C@@H]2[C@@H](O)[C@@H](O)[C@H](O[C@@H]3C=C(CO)[C@H]4[C@H](O[C@@H]5O[C@H](CO)[C@@H](O)[C@H](O)[C@H]5O)OC=C[C@H]43)O[C@H]2C)cc1O`, the max response in assay [1] was 0.875%; in assay [2] it was -69.5%.
With `C=CC(=O)Nc1cc(Nc2nccc(-c3c[nH]c4ccccc34)n2)c(OC)cc1N(C)CCN(C)C`, the Potency was 18.4 µM (active) in assay [1] and 5.17 µM (active) in assay [2].
On to `CC(=O)OC1C[C@@]2(C)[C@@H](CC[C@@H](C)[C@]23Cc2c(O)cc4c(c2O3)CNC4=O)C(C)(C)[C@@H]1O` (stereo not given in full), for which the max response was 2.93% in assay [1] and 1.75% in assay [2].
